Assay [1] has as its target T1, Tyrosine-protein kinase receptor TYRO3 (Homo sapiens) (UniProt Q06418).
T1 sequence (whole entry): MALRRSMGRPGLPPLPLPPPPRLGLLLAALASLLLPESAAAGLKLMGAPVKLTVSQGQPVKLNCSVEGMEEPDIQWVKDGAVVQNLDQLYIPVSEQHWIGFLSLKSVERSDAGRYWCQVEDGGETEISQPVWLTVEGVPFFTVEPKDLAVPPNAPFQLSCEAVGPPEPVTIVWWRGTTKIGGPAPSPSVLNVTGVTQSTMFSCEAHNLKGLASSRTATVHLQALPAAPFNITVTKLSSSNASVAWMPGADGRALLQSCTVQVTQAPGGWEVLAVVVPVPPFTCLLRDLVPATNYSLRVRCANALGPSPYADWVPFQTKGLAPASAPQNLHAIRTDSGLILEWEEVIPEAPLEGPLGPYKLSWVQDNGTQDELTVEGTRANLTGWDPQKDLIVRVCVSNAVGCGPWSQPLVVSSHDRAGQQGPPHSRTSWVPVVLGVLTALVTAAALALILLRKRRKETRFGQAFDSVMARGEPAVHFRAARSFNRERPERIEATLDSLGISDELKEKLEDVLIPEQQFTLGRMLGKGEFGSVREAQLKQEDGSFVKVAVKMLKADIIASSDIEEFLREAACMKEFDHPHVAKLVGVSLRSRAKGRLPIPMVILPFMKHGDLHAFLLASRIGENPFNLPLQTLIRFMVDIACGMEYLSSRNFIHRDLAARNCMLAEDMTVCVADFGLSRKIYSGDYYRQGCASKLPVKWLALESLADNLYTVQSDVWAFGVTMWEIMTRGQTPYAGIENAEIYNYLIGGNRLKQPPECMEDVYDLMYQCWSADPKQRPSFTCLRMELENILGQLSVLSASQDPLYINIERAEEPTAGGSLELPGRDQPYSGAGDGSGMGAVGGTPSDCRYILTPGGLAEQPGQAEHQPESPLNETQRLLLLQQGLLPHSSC
The settings on record: at 1 µM.

Assay [2] deals with Tyrosine-protein kinase Yes (Homo sapiens) (UniProt P07947). The settings on record: at 0.1 µM.
Sequence of Tyrosine-protein kinase Yes (Homo sapiens) (P07947 2-543 limits assumed): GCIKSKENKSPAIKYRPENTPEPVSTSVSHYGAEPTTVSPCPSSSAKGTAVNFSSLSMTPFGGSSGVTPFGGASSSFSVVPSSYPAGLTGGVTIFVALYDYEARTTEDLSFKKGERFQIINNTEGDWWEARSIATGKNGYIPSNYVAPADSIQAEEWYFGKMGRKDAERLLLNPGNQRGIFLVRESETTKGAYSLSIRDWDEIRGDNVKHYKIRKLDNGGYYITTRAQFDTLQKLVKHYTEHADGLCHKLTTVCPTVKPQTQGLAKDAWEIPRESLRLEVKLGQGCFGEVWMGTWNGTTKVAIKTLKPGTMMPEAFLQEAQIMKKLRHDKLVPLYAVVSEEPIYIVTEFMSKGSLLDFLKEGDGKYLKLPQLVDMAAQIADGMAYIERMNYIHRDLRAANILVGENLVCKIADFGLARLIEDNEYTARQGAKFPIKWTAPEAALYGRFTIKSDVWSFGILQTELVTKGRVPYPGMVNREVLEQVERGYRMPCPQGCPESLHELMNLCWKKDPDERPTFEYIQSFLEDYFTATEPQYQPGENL
Assay [3] has the same target. The settings on record: at 1 µM.
Assay [4] concerns the target T2, Tyrosine-protein kinase ZAP-70 (Homo sapiens) (UniProt P43403).
T2 sequence (whole entry): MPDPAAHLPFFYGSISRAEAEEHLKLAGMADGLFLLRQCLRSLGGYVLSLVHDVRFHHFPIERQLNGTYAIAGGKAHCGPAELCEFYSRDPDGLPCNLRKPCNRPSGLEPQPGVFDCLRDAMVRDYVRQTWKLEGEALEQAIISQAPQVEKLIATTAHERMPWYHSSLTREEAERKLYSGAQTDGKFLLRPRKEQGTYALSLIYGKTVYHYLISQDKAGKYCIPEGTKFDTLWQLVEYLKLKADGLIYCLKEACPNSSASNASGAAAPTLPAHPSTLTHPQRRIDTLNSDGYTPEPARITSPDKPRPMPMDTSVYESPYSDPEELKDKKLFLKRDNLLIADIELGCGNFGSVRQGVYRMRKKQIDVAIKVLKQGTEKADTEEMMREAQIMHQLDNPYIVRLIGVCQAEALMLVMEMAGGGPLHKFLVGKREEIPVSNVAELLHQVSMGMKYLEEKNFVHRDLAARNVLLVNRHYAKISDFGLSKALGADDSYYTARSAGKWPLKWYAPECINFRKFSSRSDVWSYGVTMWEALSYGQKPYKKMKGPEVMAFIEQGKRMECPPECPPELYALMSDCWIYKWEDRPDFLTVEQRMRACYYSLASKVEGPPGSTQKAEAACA
The settings on record: at 0.1 µM.

Assay [5] has as its target T2, Tyrosine-protein kinase ZAP-70 (Homo sapiens). The settings on record: at 1 µM.
Assay [6] has as its target Serine/threonine-protein kinase B-raf (Homo sapiens) (UniProt P15056). The settings on record: at 0.1 µM.
Assay [7] shares this target. The settings on record: at 1 µM.
The subject of assay [8] is Serine/threonine-protein kinase B-raf (Homo sapiens), P15056 [V600E]. The settings on record: at 0.1 µM.
Assay [9] has the same test system. The settings on record: at 1 µM.
Assay [10] has as its target RAF proto-oncogene serine/threonine-protein kinase (Homo sapiens) (UniProt P04049). The settings on record: at 0.1 µM.
For assay [11] the target is unchanged. The settings on record: at 1 µM.
For assay [12], the target named is T3, Interleukin-1 receptor-associated kinase 4 (Homo sapiens) (UniProt Q9NWZ3).
T3 sequence (whole entry): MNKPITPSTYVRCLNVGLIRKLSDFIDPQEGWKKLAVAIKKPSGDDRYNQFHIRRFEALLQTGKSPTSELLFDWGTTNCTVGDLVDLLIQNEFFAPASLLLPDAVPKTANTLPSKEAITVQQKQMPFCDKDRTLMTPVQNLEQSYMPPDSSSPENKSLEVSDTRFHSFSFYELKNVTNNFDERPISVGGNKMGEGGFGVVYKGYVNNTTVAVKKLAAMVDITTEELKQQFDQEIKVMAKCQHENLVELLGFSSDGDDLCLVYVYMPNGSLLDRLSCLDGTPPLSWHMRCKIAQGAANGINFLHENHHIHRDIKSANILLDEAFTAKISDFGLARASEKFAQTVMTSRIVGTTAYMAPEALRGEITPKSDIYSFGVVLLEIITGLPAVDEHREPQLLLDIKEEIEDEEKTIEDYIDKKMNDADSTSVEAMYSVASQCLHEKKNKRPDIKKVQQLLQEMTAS
The settings on record: at 0.1 µM.

Assay [13] deals with T3, Interleukin-1 receptor-associated kinase 4 (Homo sapiens). The settings on record: at 1 µM.
For assay [14], the target named is Leucine-rich repeat serine/threonine-protein kinase 2 (Homo sapiens) (UniProt Q5S007). The settings on record: at 0.1 µM.
Sequence of Leucine-rich repeat serine/threonine-protein kinase 2 (Homo sapiens) (Q5S007 whole entry): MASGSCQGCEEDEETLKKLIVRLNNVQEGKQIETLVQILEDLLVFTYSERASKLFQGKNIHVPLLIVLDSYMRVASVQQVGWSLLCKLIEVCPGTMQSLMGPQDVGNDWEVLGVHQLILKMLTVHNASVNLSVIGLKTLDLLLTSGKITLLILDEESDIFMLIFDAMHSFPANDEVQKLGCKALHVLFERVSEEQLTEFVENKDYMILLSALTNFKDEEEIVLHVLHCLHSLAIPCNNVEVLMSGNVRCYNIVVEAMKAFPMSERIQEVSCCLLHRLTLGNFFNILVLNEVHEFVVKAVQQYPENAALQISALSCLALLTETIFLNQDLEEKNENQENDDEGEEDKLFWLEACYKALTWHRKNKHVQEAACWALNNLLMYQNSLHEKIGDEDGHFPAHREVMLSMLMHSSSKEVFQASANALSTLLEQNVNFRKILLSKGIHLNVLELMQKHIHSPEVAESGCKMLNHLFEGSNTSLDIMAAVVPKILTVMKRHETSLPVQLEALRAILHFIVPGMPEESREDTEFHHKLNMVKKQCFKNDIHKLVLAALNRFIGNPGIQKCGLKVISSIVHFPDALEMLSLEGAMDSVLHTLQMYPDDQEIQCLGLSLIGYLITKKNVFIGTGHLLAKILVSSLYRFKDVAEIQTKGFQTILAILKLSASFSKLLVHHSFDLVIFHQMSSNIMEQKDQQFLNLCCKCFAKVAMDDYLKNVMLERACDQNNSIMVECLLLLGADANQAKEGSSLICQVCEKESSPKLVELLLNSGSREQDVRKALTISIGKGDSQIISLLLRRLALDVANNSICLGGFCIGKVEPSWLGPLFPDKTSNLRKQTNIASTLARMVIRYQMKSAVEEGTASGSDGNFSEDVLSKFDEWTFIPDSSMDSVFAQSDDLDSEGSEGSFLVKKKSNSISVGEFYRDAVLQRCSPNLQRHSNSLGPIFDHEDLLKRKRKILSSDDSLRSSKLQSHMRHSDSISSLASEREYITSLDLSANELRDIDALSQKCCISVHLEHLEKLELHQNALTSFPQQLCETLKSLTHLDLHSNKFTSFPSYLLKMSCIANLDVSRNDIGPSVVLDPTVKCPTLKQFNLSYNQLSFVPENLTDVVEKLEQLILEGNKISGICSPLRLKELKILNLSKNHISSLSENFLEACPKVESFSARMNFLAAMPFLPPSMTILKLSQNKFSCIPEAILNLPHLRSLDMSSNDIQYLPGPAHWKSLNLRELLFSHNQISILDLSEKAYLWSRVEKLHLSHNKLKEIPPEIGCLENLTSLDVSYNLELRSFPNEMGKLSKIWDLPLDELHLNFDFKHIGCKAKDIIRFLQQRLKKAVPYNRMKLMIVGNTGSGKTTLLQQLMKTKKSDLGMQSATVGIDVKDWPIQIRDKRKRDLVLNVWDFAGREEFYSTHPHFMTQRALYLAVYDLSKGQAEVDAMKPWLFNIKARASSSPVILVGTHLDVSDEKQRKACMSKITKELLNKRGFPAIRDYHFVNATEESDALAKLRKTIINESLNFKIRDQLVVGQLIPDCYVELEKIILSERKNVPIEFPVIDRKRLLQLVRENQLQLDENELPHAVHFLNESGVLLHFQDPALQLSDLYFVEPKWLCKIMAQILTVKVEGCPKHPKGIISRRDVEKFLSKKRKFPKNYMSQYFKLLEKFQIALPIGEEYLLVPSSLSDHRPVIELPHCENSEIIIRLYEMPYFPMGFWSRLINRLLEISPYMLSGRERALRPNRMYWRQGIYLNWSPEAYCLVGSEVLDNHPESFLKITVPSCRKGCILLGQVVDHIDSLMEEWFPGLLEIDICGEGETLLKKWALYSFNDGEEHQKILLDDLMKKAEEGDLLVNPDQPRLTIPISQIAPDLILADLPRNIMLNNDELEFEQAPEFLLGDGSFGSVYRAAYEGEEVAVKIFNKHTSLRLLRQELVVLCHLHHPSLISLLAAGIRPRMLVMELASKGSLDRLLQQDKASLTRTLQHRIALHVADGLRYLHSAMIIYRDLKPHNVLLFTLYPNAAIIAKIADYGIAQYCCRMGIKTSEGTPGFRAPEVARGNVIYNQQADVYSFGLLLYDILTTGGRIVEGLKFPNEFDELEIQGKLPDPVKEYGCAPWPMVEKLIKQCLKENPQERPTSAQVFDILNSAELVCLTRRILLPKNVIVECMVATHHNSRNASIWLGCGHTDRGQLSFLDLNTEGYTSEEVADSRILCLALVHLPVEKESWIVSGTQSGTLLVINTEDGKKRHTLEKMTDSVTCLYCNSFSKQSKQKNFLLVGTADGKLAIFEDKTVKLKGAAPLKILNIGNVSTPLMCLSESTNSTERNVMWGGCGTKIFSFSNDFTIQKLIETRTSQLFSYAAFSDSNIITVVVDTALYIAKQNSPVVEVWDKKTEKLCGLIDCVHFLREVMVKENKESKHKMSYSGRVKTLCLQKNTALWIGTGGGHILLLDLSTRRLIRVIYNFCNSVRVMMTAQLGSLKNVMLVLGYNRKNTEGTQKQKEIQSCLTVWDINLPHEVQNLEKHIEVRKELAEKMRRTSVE
For assay [15] the target is unchanged. The settings on record: at 1 µM.
Assay [16] relates to Leucine-rich repeat serine/threonine-protein kinase 2 (Homo sapiens), Q5S007 [G2019S]. The settings on record: at 0.1 µM.
Sequence of Leucine-rich repeat serine/threonine-protein kinase 2 (Homo sapiens), Q5S007 [G2019S] (Q5S007 whole entry G2019S): as the sequence (Q5S007 whole entry) above, with G2019S counted along it
For assay [17] the test system is unchanged. The settings on record: at 1 µM.

Sequence of RAF proto-oncogene serine/threonine-protein kinase (Homo sapiens) (P04049 whole entry): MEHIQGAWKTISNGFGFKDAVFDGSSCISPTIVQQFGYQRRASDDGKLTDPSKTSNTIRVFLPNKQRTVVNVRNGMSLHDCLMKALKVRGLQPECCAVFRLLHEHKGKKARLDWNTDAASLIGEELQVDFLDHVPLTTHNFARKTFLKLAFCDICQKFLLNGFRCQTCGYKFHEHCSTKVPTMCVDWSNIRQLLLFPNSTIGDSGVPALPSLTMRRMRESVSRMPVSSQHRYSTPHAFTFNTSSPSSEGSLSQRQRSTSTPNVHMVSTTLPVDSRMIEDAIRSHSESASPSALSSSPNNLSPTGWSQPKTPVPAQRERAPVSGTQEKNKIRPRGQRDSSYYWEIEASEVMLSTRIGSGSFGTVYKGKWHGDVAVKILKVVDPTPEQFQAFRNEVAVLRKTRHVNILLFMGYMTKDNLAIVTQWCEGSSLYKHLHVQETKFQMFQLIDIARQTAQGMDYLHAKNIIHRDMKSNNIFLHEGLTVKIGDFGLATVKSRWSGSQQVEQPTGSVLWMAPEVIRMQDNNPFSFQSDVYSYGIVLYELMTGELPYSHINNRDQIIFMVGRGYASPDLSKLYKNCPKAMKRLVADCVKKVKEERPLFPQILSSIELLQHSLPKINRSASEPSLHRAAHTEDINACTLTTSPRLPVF
Sequence of Serine/threonine-protein kinase B-raf (Homo sapiens), P15056 [V600E] (P15056 whole entry V600E): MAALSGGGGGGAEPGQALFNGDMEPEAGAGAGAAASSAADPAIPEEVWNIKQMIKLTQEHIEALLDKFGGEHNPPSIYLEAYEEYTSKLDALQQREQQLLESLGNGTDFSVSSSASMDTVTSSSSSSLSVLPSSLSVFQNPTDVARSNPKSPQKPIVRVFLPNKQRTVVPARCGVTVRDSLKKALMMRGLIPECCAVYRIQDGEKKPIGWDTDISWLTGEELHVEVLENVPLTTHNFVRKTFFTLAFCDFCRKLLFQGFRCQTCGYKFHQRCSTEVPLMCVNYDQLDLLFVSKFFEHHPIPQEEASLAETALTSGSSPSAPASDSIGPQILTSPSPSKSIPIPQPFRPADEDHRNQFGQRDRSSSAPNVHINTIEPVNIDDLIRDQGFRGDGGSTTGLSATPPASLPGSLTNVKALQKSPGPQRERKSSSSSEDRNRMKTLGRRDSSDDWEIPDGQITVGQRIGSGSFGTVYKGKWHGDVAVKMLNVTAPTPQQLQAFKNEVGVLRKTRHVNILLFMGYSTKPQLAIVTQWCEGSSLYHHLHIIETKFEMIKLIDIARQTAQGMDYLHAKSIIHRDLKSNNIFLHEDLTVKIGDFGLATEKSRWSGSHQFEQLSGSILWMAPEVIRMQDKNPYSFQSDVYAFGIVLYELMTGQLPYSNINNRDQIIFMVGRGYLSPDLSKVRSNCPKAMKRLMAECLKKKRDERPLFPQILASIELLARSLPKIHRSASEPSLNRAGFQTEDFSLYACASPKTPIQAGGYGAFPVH
Sequence of Serine/threonine-protein kinase B-raf (Homo sapiens) (P15056 whole entry): as the sequence (P15056 whole entry V600E) above, with E600V counted along it

As for `NC(=O)c1ccc(Oc2nccc(-c3c(-c4ccc(F)cc4)ncn3C3CCNCC3)n2)cc1`, the inhibition (commonly the change of the read-out against control, counted positive when it falls) in assay [1] was found to be 4.62%; in [2], 4.3%; in [3] it was 4.13%; in [4], 2.59%; in assay [5], 4.42%; in assay [6] it was 7.51%. Also, the inhibition in assay [7] worked out at 10.8%; in assay [8], 4.69%; in [9] it was 5.64%; in assay [10], 3.18%; in assay [11], 0.88%; in [12], 2.75%. Further, the inhibition in [13] is 3.85%; in [14], 0.29%; in [15] it was 5.49%; in [16], 3.7%; in assay [17], 7.46%.
For `COc1cc(Nc2ncc3c(C)nc(-c4cccc(Oc5ccccc5)c4)n3n2)cc(OC)c1OC`, the inhibition in [1] is 5.32%; in [2], -0.14%; in assay [3], 7.34%; in [4], 1.87%; in assay [5] it was -1.81%; in [6] it was 3.08%. The inhibition in [7] is 12.2%; in assay [8] it was 2.54%; in assay [9] it was 11.4%; in assay [10] it was 2.2%; in [11], -0.45%; in assay [12], -1.6%. In addition, the inhibition in assay [13] came to 0.83%; in assay [14], 11.7%; in assay [15], 18.3%; in [16], 13.8%; in [17], 47.3%.
For `NC(=O)Cc1ccccc1Oc1nccc(-c2c(-c3ccc(F)cc3)ncn2C2CCNCC2)n1`, the inhibition in [1] is -0.3%; in assay [2], 1.2%; in assay [3] it was 2.44%; in assay [4], 2.88%; in assay [5] it was -4.81%; in assay [6], 3.8%. In addition, the inhibition is 6.06% in [7]; 3.3% in assay [8]; 4.77% in [9]; -0.15% in [10]; -7.05% in [11]; 3.72% in assay [12]. Moreover, the inhibition was found to be 1.16% in assay [13]; 6.61% in [14]; 2.56% in assay [15]; 6.11% in assay [16]; 8.33% in [17].
Regarding `COc1cc2ncn(-c3cc(OCc4ccccc4C(F)(F)F)c(C(C)=O)s3)c2cc1OC`, the inhibition is 2.25% in assay [1]; 2.59% in [2]; 6.19% in assay [3]; -0.08% in assay [4]; -3.94% in [5]; 5.13% in assay [6]. In addition, the inhibition in assay [7] is 5.83%; in assay [8] it was 4.21%; in assay [9], 4.4%; in assay [10], -0.73%; in [11], -1.56%; in assay [12], 0.98%. In addition, the inhibition amounted to 1.4% in assay [13]; 3.23% in assay [14]; 6.15% in assay [15]; 3.58% in [16]; 6.68% in [17].
With `O=C(Nc1n[nH]c2nc(-c3ccco3)ccc12)C1CC1`, the inhibition amounted to 8.73% in assay [1]; 0.35% in assay [2]; 0.02% in [3]; 0.28% in assay [4]; 0.47% in assay [5]; 1.98% in [6]. In addition, the inhibition in assay [7] was 3.43%; in assay [8], 1.17%; in assay [9], 4.38%; in assay [10], 4.75%; in assay [11] it was 0.48%; in [12], -2.9%. In addition, the inhibition was determined as 0.56% in assay [13]; 3.59% in assay [14]; 7.47% in assay [15]; 2.37% in assay [16]; 8.01% in assay [17].
For `N#Cc1ccc(Oc2nccc(-c3c(-c4ccc(F)cc4)ncn3C3CCNCC3)n2)cc1`, the inhibition was 3.55% in [1]; 3.38% in assay [2]; 3.87% in [3]; -0.57% in assay [4]; 1.9% in assay [5]; 6.93% in assay [6]. Besides, the inhibition in assay [7] was 6.24%; in [8], 4.98%; in assay [9], 4.44%; in [10], -1.66%; in [11], -0.95%; in assay [12], 2.17%. Also, the inhibition in [13] was found to be 2.43%; in assay [14], 2.8%; in assay [15], 3.91%; in assay [16], 4.91%; in assay [17], 4.95%.
As to `Nc1nccc(-c2c(-c3ccc(F)cc3)ncn2C2CCC(O)CC2)n1` (stereo not given), the inhibition in assay [1] is 2.9%; in assay [2] it was 5.1%; in assay [3], 40%; in assay [4] it was -8.32%; in [5], 1.54%; in assay [6], -2.22%. The inhibition in assay [7] was -1.06%; in assay [8] it was -3.35%; in assay [9] it was -2.66%; in assay [10], -4.81%; in [11] it was -9.19%; in assay [12], -0.79%. Besides, the inhibition was -1% in assay [13]; -0.71% in assay [14]; 0.86% in [15]; 1.56% in [16]; 4.03% in [17].
Turning to `C/C(Nc1ccc(S(N)(=O)=O)cc1)=C1/C(=O)Nc2ccccc21`, the inhibition in [1] is 16.8%; in assay [2], -1.58%; in assay [3], 14.1%; in [4], -2.58%; in assay [5] it was 0.18%; in [6], -1.47%. Besides, the inhibition in assay [7] was 0.23%; in [8], -2.48%; in assay [9], -0.68%; in assay [10] it was -5.23%; in [11] it was -3.52%; in [12] it was 2.06%. In addition, the inhibition was found to be 0.3% in assay [13]; 3.27% in assay [14]; 18.4% in [15]; 11.4% in assay [16]; 47.1% in [17].
For the compound `CN(c1ccc(NC(=O)Nc2c(Cl)cccc2Cl)cc1)c1ccnc(Nc2cccc(CS(C)(=O)=O)c2)n1`, the inhibition in assay [1] is 17.4%; in assay [2], 17.6%; in assay [3] it was 28.2%; in assay [4] it was 4.97%; in assay [5], 9.82%; in [6], 1.79%. Also, the inhibition in assay [7] was 4.11%; in [8] it was 2.49%; in assay [9] it was 5.8%; in assay [10], 0.7%; in assay [11], 1.82%; in [12], 0.17%. The inhibition in assay [13] turned out to be 1.26%; in assay [14], 12.2%; in assay [15] it was 15.4%; in [16] it was 9.38%; in assay [17] it was 20.4%.
Regarding `CNC(=O)c1cncc(/C=C/c2c(C)cccc2C)c1`, the inhibition is 2.18% in assay [1]; 6.81% in [2]; 33% in assay [3]; -2.13% in [4]; -4.22% in assay [5]; 0.8% in assay [6]. The inhibition in [7] was 5.69%; in [8], -0.11%; in [9] it was 2.82%; in assay [10] it was -5.49%; in assay [11], -0.25%; in assay [12], -1.78%. Further, the inhibition was 0.42% in assay [13]; -5.56% in [14]; -1.97% in assay [15]; -3.85% in [16]; -1.34% in assay [17].

For the origin of these results see ChEMBL document CHEMBL1961873, “Compounds: GSK PKIS; Assays: Nanosyn kinase panel” (2012).
